Measured values reported in PubChem BioAssay (EPA / NIEHS).
“And” between values parts separate entries of the source, which are not always exact repeats. Equal entries are not always repeated. Results filed as inconclusive are left out. The source made the active and inactive calls. The calls were made as follows, unless noted: active = hit-call score of the fitted dose curve at least 0.9, where 1 is the maximum; inconclusive = response in the unintended direction; inactive = score below 0.9.

Experiments:
[1] = Tanguay_ZF_120hpf_PFIN_legacy: (Legacy) Oregon State University Tanguay Lab 120 Hour Post-fertilization zebrafish Assay for Pectoral Fin Malformation (AID 2283648);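 also: each larva judged yes or no for fin defect by brightfield with dead larvae skipped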
Method in brief: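 5D WT zebrafish; pronase dechorionation 4 hpf; 1 embryo/well at 6 hpf; static exposure to 120 hpf, 28C, sealed, foil-covered; final DMSO 0.64% v/v; 5 uM trimethyltin chloride positive control; fin defect scored yes/no.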

[2] = Tanguay_ZF_120hpf_CIRC_legacy: (Legacy) Oregon State University Tanguay Lab 120 Hour Post-fertilization zebrafish Assay for Circulatory Malformation (AID 2283651)
Method in brief: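 Read-out: presence or absence of circulatory malformation at 120 hpf, scored by brightfield microscopy, fitted in the gain-of-signal direction against DMSO baseline. Wild-type 5D larvae were exposed from 6 hpf after enzymatic chorion removal.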

[3] = Tanguay_ZF_120hpf_SWIM_legacy: (Legacy) Oregon State University Tanguay Lab 120 Hour Post-fertilization zebrafish Assay for Swim Bladder Malformation (AID 2283654);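 also: swim bladder malformation in each larva scored yes or no under brightfield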
Method in brief: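 Embryos lacking chorions were exposed individually and statically to test chemical from 6 to 120 hpf at 28C, with 0.64% DMSO as vehicle. At 120 hpf, swim bladder malformation was recorded as present or absent by brightfield microscopy.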

[4] = Tanguay_ZF_120hpf_NC_legacy: (Legacy) Oregon State University Tanguay Lab 120 Hour Post-fertilization zebrafish Assay for Notochord and Tail Malformation (AID 2283656)
Method in brief: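 Dechorionated Tropical 5D wild-type zebrafish embryos, one per well from 6 hpf, statically exposed to 120 hpf at 28C in 0.64% DMSO final. Notochord distortion scored present/absent by brightfield; dead embryos excluded.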

[5] = CCTE_Padilla_ZF_144hpf_TERATOSCORE: (Legacy) CCTE's 144 Hour Post-fertilization zebrafish Assay Teratoscore, Padilla Lab (AID 2283679; active = hit-call score of the fitted dose curve at least 0.9, where 1 is the maximum; inactive = score below 0.9;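 as to AC50: zebrafish embryos with chorions exposed by immersion from 6-8 hpf to 5 dpf with daily renewal; teratogenicity score from eye scoring of death hatching and malformations at 144 hpf; higher score means more developmental defects relative to DMSO baseline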)
Method in brief: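 Larvae scored by eye at 144 hpf for death, hatching and malformations after a day in clean Hanks'. Before that, daily-renewed exposure at 80 uM (0.4% DMSO, 26C) from roughly 6-8 hpf through 5 dpf, 4 embryos per chemical.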

[6] = STM_H9_OrnithineISnorm_perc: Stemina devTOX quickPredict H9 human embryonic stem cell (hESC)-based Assay for Ornithine (ORN) Metabolite Biomarker, Normalized (AID 2283712; active = hit-call score of the fitted dose curve at least 0.9, where 1 is the maximum; inactive = score below 0.9;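 also: ornithine released into spent medium during last day measured by mass spectrometry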)
Method in brief: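 H9 human embryonic stem cells kept pluripotent receive test chemical over 72 h, refreshed daily by media exchange. Media from the closing 24 h is deproteinized and analysed by UPLC-HRMS on an amide column; ornithine signal is scaled to labelled standard and vehicle.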

[7] = STM_H9_CystineISnorm_perc: Stemina devTOX quickPredict H9 human embryonic stem cell (hESC)-based Assay for Cystine (CYSS) Metabolite Biomarker, Normalized (AID 2283713; active = hit-call score of the fitted dose curve at least 0.9, where 1 is the maximum; inactive = score below 0.9)
Method in brief: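 H9 hESC, pluripotent; compound 72h, re-dosed q24h with medium change. Last-24h medium → 40% acetonitrile deproteinization → UPLC-HRMS. CYSS area / C13-CYSS standard, then % of 0.1% DMSO median.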

[8] = STM_H9_OrnCyssISnorm_ratio: Stemina devTOX quickPredict H9 human embryonic stem cell (hESC)-based Assay for Ornithine (ORN):Cystine (CYSS) Ratio (AID 2283714)
Method in brief: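 Steps: H9 hESCs in pluripotent state dosed 72h, medium plus compound renewed every 24h; conditioned medium from the final 24h deproteinized in 40% acetonitrile; ORN and CYSS quantified by UPLC-HRMS with C13 spike-ins; ratio relative to vehicle.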

[9] = Tanguay_ZF_120hpf_ActivityScore_legacy: (Legacy) Oregon State University Tanguay Lab 120 Hour Post-fertilization zebrafish Assay Score for Activity (AID 2283742)
Method in brief: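 Embryos are staged, enzymatically dechorionated at 4 hpf, placed individually at 6 hpf, then held in test chemical (0.64% DMSO) at 28C until 120 hpf. Mortality and malformations are scored by brightfield, with non-mortality endpoints skipped for dead embryos.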

[10] = Tanguay_ZF_120hpf_PIG_legacy: (Legacy) Oregon State University Tanguay Lab 120 Hour Post-fertilization zebrafish Assay for Pigmentation Malformation (AID 2283650)
Method in brief: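 Pronase dechorionation at 4 hpf; embryos plated at 6 hpf, one per well; static exposure, sealed and foil-covered, 28C, to 120 hpf; pigmentation read by brightfield, binary; DMSO 0.64% baseline, 5uM trimethyltin chloride positive control.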

[11] = test system: Thyroperoxidase (TPO), gene 54314; experiment: CCTE_Simmons_AUR_rTPO: CCTE's Amplex UltraRed Assay for Thyroperoxidase (TPO) Inhibition, Simmons Lab (AID 2283662);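 also: potency for loss of signal meaning inhibition of peroxidase activity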
Method in brief: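 Rat thyroid microsomes (5 ug protein) were incubated with test compound (8 concentrations, 5 nM–87.5 uM final, 0.5% DMSO), 25 uM Amplex UltraRed and 300 uM H2O2 in 200 mM phosphate buffer for 30 min at 37C in the dark; fluorescence read at 544/590 nm.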

[12] = Tanguay_ZF_120hpf_TR_legacy: (Legacy) Oregon State University Tanguay Lab 120 Hour Post-fertilization zebrafish Assay for Touch Response (AID 2283667)
Method in brief: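 5D WT embryos; static exposure to 120 hpf, 28C, sealed/dark; DMSO 0.64% v/v final. TR scored present/absent; dead embryos excluded. Pos ctrl 5uM trimethyltin chloride.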

[13] = CEETOX_H295R_MTT_cell_viability: Viability Assessment in the CeeTox HT-H295R MTT Assay (AID 2283718; active = hit-call score of the fitted dose curve at least 0.9, where 1 is the maximum; inactive = score below 0.9;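 as to AC50: curve fitted both ways so AC50 may mark viability loss or gain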)
Method in brief: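 MTT reduction (0.5 mg/ml, 4 h at 37 C; absorbance at 570 and 650 nm) gave viability as background-corrected percent change versus controls. H295R cells had 48 h forskolin (10 uM) prestimulation, then 48 h chemical exposure at 0.1% DMSO.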

[14] = Tanguay_ZF_120hpf_TRUN_legacy: (Legacy) Oregon State University Tanguay Lab 120 Hour Post-fertilization zebrafish Assay for Truncated Body (AID 2283655)
Method in brief: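 Single dechorionated zebrafish embryos received test chemical from 6 hpf in 0.64% DMSO, kept at 28C. At 120 hpf, brightfield inspection noted any truncated body.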

[15] = Tanguay_ZF_120hpf_CFIN_legacy: (Legacy) Oregon State University Tanguay Lab 120 Hour Post-fertilization zebrafish Assay for Caudal Fin Malformation (AID 2283649)
Method in brief: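 Single dechorionated 5D wild-type embryos are dosed at 6 hpf (final DMSO 0.64%) and held statically at 28C. Caudal fin malformation is recorded as present or absent at 120 hpf under brightfield, excluding dead embryos.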

[16] = read-out: kallikrein-3 (KLK3), KLK3 (gene 354); experiment: LTEA_HepaRG_KLK3: Life Technologies and Expression Analysis (LTEA) Assay for kallikrein-3 (KLK3) using HepaRG (AID 2283652; active = hit-call score of the fitted dose curve at least 0.9, where 1 is the maximum; inactive = score below 0.9); settings: mRNA level, 48 h; actives raise or lower the signal
Method in brief: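 Differentiated human HepaRG cells in serum-free induction medium exposed 48 h in duplicate, eight-point half-log series from 100 uM in 0.5% DMSO. KLK3 mRNA by qRT-PCR, normalised to ACTB, GAPDH, POLR2A; bidirectional fit versus DMSO.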

[17] = read-out: solute carrier (SLC22A6), SLC22A6 (gene 9356); experiment: LTEA_HepaRG_SLC22A6: Life Technologies and Expression Analysis (LTEA) Assay for solute carrier (SLC22A6) using HepaRG (AID 2283653; active = hit-call score of the fitted dose curve at least 0.9, where 1 is the maximum; inactive = score below 0.9); settings: mRNA level, 48 h; actives raise or lower the signal
Method in brief: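 Gene-expression endpoint in HepaRG hepatic cells: duplicate 8-point concentration-response, highest 100 uM, 48 h treatment in serum-free medium with 0.5% DMSO. SLC22A6 expression measured by qRT-PCR, normalised to ACTB/GAPDH/POLR2A.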

[18] = read-out: solute carrier (SLC10A1), SLC10A1 (gene 6554); experiment: LTEA_HepaRG_SLC10A1: Life Technologies and Expression Analysis (LTEA) Assay for solute carrier (SLC10A1) using HepaRG (AID 2283657; active = hit-call score of the fitted dose curve at least 0.9, where 1 is the maximum; inactive = score below 0.9); settings: mRNA level, 48 h; actives raise or lower the signal
Method in brief: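 Transcript levels were measured by qRT-PCR after human HepaRG cells received test chemical for 48 hours, up to 100 uM in half-log dilutions. Values come from bidirectional concentration-response fitting relative to 0.5% DMSO vehicle.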

[19] = read-out: matrix metalloproteinase-1 (MMP1), MMP1 (gene 4312); experiment: LTEA_HepaRG_MMP1: Life Technologies and Expression Analysis (LTEA) Assay for matrix metalloproteinase-1 (MMP1) using HepaRG (AID 2283658; active = hit-call score of the fitted dose curve at least 0.9, where 1 is the maximum; inactive = score below 0.9); settings: mRNA level, 48 h; actives raise or lower the signal
Method in brief: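 In this screen, human liver HepaRG cultures receive each chemical in duplicate for 48 h (top 100 uM, 0.5% DMSO). MMP1 expression is then quantified by TaqMan qRT-PCR with ACTB/GAPDH/POLR2A normalization.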

[20] = read-out: Cytochrome P450 (CYP24A1_1), CYP24A1 (gene 1591); experiment: LTEA_HepaRG_CYP24A1_1: Life Technologies and Expression Analysis (LTEA) Assay for Cytochrome P450 (CYP24A1_1) using HepaRG (AID 2283671; active = hit-call score of the fitted dose curve at least 0.9, where 1 is the maximum; inactive = score below 0.9); settings: mRNA level, 48 h; actives raise or lower the signal
Method in brief: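 In this test, gene induction or suppression of CYP24A1 in human HepaRG liver cells is measured by qRT-PCR after 48 h chemical treatment (eight concentrations, maximum 100 uM). Values are fitted bidirectionally relative to DMSO.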

Measured: AC50

O=C(O)c1cccnc1
inactive: [1] | [2] | [3] | [4] | [5] | [6] | [7] | [8] | [9]

Oc1ccccc1O
active: [11] 0.84 µM | [5] 60.1 µM
inactive: [1] | [10] | [3] | [4] | [12] | [13] | [9]

CC(COCC(C)OC(=O)c1ccccc1)OC(=O)c1ccccc1 (stereo not drawn)
active: [5] 7.06 µM and 4.45 µM
inactive: [10] | [2] | [3] | [12] | [6] | [7] | [13] | [9]

C/C=C/c1ccc(OC)cc1
inactive: [1] | [10] | [3] | [14] | [4] | [9]
active: [11] 28.4 µM

C=CCCCCCCCCCCCC
inactive: [1] | [2] | [3] | [4] | [12] | [5] | [9]

O=NO
inactive: [15] | [10] | [2] | [4] | [12] | [6] | [7] | [9]

CC(=O)O
inactive: [10] | [2] | [3] | [14] | [4] | [12] | [5] | [9]

Cc1cn([C@H]2C=C[C@@H](CO)O2)c(=O)[nH]c1=O
inactive: [1] | [2] | [3] | [4] | [12] | [6] | [7] | [8] | [9]

CCCCC(CC)COP(=O)(OCC(CC)CCCC)OCC(CC)CCCC (stereo not drawn)
inactive: [1] | [10] | [3] | [14] | [4] | [12] | [6] | [7] | [8] | [9]

Oc1ccc(O)cc1
inactive: [1] | [10] | [14] | [12] | [13]
active: [11] 0.767 µM | [5] 15.6 µM | [9] 2.69 µM

CC(C)COC(=O)CCCCC(=O)OCC(C)C
active: [5] 32.4 µM
inactive: [10] | [3] | [4] | [9]

CC(=O)O[C@]1(C(C)=O)CC[C@H]2[C@@H]3C=C(Cl)C4=CC(=O)[C@@H]5C[C@@H]5[C@]4(C)[C@H]3CC[C@@]21C
active: [5] 15.2 µM
inactive: [15] | [10] | [2] | [3] | [12] | [13] | [9]

OCC(CO)n1cnc(-c2ccc(F)cc2)c1-c1ccnc(Oc2ccccc2)n1
inactive: [10] | [2] | [3] | [14] | [4] | [12] | [9]

COC(=O)[C@H]1[C@H]2C[C@@H]3c4[nH]c5cc(OC)ccc5c4CCN3C[C@H]2C[C@@H](OC(=O)c2cc(OC)c(OC)c(OC)c2)[C@@H]1OC
active: [11] 7.3 µM
inactive: [1] | [2] | [4] | [12] | [6] | [9]

NC1CCCCC1
inactive: [10] | [2] | [4] | [12] | [9]

CC(C)(C)c1ccccc1
inactive: [1] | [2] | [3] | [4] | [12]
active: [9] 24.6 µM

CC(C)NCC(O)c1ccc(O)c(O)c1 (stereo not drawn)
inactive: [15] | [10] | [2] | [3] | [4] | [12] | [9]
active: [11] 0.616 µM

CCN(CC)CCOc1ccc(C(=C(Cl)c2ccccc2)c2ccccc2)cc1
inactive: [15] | [2] | [3] | [14] | [4] | [13]
active: [5] 1.56 µM | [6] 6.22 µM | [7] 1.17 µM | [8] 2.53 µM | [9] 37.8 µM

O=Cc1ccccc1C=O
inactive: [15] | [10] | [2] | [14] | [4] | [12] | [6] | [7]
active: [11] 41.8 µM | [5] 1.15 µM | [9] 3.08 µM

CCCCCCC(CCCCCCCCCCC(=O)OCC(COC(C)=O)OC(C)=O)OC(C)=O (stereo not drawn)
active: [5] 7.74 µM
inactive: [1] | [10] | [16] | [17] | [3] | [4] | [18] | [19] | [12] | [20]

CCCCC(CC)CO (stereo not drawn)
inactive: [1] | [2] | [16] | [17] | [3] | [18] | [19] | [12] | [20] | [9]

COc1ccc(C(=O)Nc2nc3ccccc3c(NCc3ccccc3)c2C#N)cc1
active: [13] 0.909 µM
inactive: [10] | [2] | [3] | [4] | [12] | [9]

CC(=O)S[C@H](C(=O)N[C@H]1Cc2ccccc2[C@H]2CCC[C@@H](C(=O)O)N2C1=O)C(C)C
inactive: [1] | [3] | [14] | [12] | [6] | [7] | [9]

CC(C)c1cccc(C(C)C)c1
inactive: [15] | [10] | [2] | [14] | [4] | [12] | [9]

CCc1cc(C2=C(C(=O)O)N(c3ccccc3C(F)(F)F)S(=O)(=O)c3ccccc32)cc2c1OCO2
inactive: [1] | [3] | [14] | [12] | [5] | [6] | [7] | [8] | [9]
